# Assay results taken from PubChem BioAssay AID504861 (Broad Institute, 2011).
# Out of some 1,200 compounds screened, about 290 (24%) were called active. Not shown: some 3% with an inconclusive outcome. These entries were drawn from the full list. Results with a measured potency or affinity are listed apart. Unmarked numbers belong to inactive results.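 How the source made its calls: active means compounds lowering cell viability signal with fitted half-maximal concentration at most ten times their highest tested concentration; inconclusive means flat fit with 30 to 70% signal loss, or poor fit; inactive means the rest.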
# Assay: cytotoxicity in HEK293T cells – cell-based, CellTiter-Glo luminescence, cherry-picks, cytotoxicity control for LMP1 NF-kB inhibitor project, dose response (AID 504861)
# Settings: HEK293T viability, CellTiter-Glo ATP luminescence, 48 h; series mostly up to 26 µM; activity change, negative = cytotoxicity: at the top concentration
row,Compound,"activity change, negative = cytotoxicity [%]"
1,COc1ccc(NC(=O)N(CCN2CCCC2)Cc2cc3cc(OC)c(OC)cc3[nH]c2=O)cc1,12
2,CC(C)CC1C(=O)N(Cc2cn(CC3CCCCC3)nn2)CCS(=O)(=O)N1Cc1ccc(-c2ccc(F)nc2)cc1 (stereo not drawn),-1.62
3,O=C(Nc1ccccn1)NC1CCCCC1,-6.08
4,Cc1ccc(C(=O)Nc2ccc3ncccc3c2)cc1,-1.4
5,CCC(C)N1C(=O)CCC1C(=O)N1CCN(c2ccc(F)cc2)CC1 (stereo not drawn),7.52
6,c1cncc(CNc2ncnc3ccc(-c4ccoc4)cc23)c1,3.52
7,O=c1cc(-c2ccccc2)[nH]c2ccc(F)cc12,11.4
8,CCOc1ccc(OCc2cccc(C(=O)N3CCCC3)c2)cc1,-4.95
9,COc1ccc(-c2ccc3c(c2)S(=O)(=O)c2cccc(C(=O)NCc4cc(C)oc4C(F)(F)F)c2C3=O)cc1OC,0.555
10,COCCCNC(=O)CN1C(=O)COc2ccc(S(=O)(=O)N3CCOCC3)cc21,5.96
11,CN1CCc2cccc3c2C1Cc1ccc(O)c(O)c1-3 (stereo not drawn),3.34
12,CSc1ccccc1NC(=O)CN1CCCCC1C (stereo not drawn),4.27
13,COc1ccc2cc(-c3cc(C(=O)OCC(=O)Nc4c(C)n(C)n(-c5ccccc5)c4=O)c4ccccc4n3)ccc2c1,2.98
14,CCc1ccc(/C=C/C(=O)C2C(=O)c3ccccc3C2=O)cc1,9.63
15,N#CCCn1cc(C(=O)Nc2ccccn2)c(-c2ccccc2)n1,9.63
16,CC1=NN(C(N)=S)C(=O)C1N=Nc1cccc(C(=O)O)c1 (stereo not drawn),0.78
17,C[C@@]12C(=O)N(Cc3ccccc3)CC(=O)N1[C@H](/C=C/c1ccccc1)[C@@H]1C(=O)N(c3ccccc3)C(=O)[C@@H]12,5.94
18,COc1cc(OC)cc(C(=O)N[C@H](C(=O)OCC(=O)c2ccc(C)c([N+](=O)[O-])c2)C(C)C)c1,5.81
19,Clc1ccc(-n2ncc3c(N4CCCC4)ncnc32)cc1,1.84
20,COc1cc(CC(=O)N(c2ccccc2)c2nc(C)cs2)cc(OC)c1OC,2.07
21,Cc1nc2sc(-c3ccccc3)cc2c(=O)n1N,-3.13
22,COCCN1CSC(=S)N(Cc2ccco2)C1,1.64

row,Compound,"activity change, negative = cytotoxicity [%]"
1,O=C(Nc1ccc(Cl)cc1)Nc1nnc(CSCc2ccc(Cl)cc2)s1,-4.04
2,COc1cccc(/C=N\NC(=O)c2ccc(C)nc2)c1,0.683
3,COc1cc(NCCCCCCN)c2ncccc2c1OC,-2.14
4,O=C(C=C1SCCS1)/C=C/c1ccco1,-0.337
5,COc1cccc(C(=O)CC(=O)C(=O)Nc2ccc(C)cc2Cl)c1,13.5
6,CCSC1=C(C#N)C(c2ccc(C)o2)CC(=O)N1 (stereo not drawn),7.27
7,Cc1cc(=O)[nH]c(N/N=C/c2ccc(C)o2)n1,5.2
8,CCOc1ccc(/C=N/Nc2cc(N3CCOCC3)ncn2)c(O)c1,9.16
9,Cc1cc(N=Cc2c(O)ccc3cc(Br)ccc23)no1,16.6
10,CCCC(=O)NCCCc1nc2ccccc2[nH]1,6.88
11,COc1ccc(NC(=O)c2cc3ccccc3oc2=O)cc1,4.4
12,O=C1c2ccccc2C(Nc2cccnc2)N1Cc1ccccc1 (stereo not drawn),4.75
13,C[C@H](CO)N1C[C@H](C)[C@@H](CN(C)C(=O)NC2CCCCC2)Oc2c(NS(=O)(=O)c3cn(C)cn3)cccc2C1=O,10.7
14,COc1ccc(C(c2sc3nc(C)nn3c2O)N2CCC(C(N)=O)CC2)cc1OC (stereo not drawn),4.88
15,CCCN(CCC)c1ncnc2nc[nH]c12,-15
16,Cc1ccc(-n2nc(C(=O)NCc3ccc(C)o3)c3c4ccccc4n(C)c3c2=O)cc1,1.07
17,Cc1ccc(-c2nnn(CC(=O)N(Cc3ccco3)C(C(=O)NC(C)(C)C)c3ccncc3)n2)o1 (stereo not drawn),6.77
18,CCC(C)n1ncn(-c2ccc(N3CCN(c4ccc(OCC5COC(Cn6cncn6)(c6ccc(Cl)cc6Cl)O5)cc4)CC3)cc2)c1=O (stereo not drawn),5.74
19,CC(=C/c1ccccc1)/C=N/n1c(-c2ccncc2)n[nH]c1=S,2.82
20,CCCc1c(C(=O)N/N=C(\C)c2ccccn2)nnn1-c1nonc1N,-2.76
21,Cc1ccnc(NC(=O)c2cccc(NC(=O)c3ccc(Cl)c(Cl)c3)c2)c1,1.38
22,N/C(=N\OC(=O)c1cccc(Br)c1)c1ccccn1,1.86

row,Compound,"activity change, negative = cytotoxicity [%]"
1,O=C(O)c1ccc(C=NN=C2c3ccccc3-c3ccccc32)cc1,-3.57
2,Cc1ccc(CCNC(=O)CCc2nc3ccccc3[nH]2)cc1,11.4
3,CCn1c2ccccc2c2cc(/C=N/n3c(-c4cc(C)[nH]n4)n[nH]c3=S)ccc21,28
4,O=C(O)c1cn2c3c(ccc(Cl)c3c1=O)OCC2,-3.22
5,S=c1[nH]nc(C2CCCCC2)n1/N=C/c1ccncc1,-1.04
6,CCN(CC)S(=O)(=O)c1ccc(N=NC2=C(O)CCCC2=O)cc1,-0.271
7,CCN(CC)S(=O)(=O)c1ccc(N/N=C/c2ccc(O)cc2O)nc1,6.74
8,COC(=O)C1=NNC(C(=O)OC)C1c1ccccc1 (stereo not drawn),13.5
9,COCCCNCC1C(Oc2ccc(Cl)cc2)C(=O)N1c1ccccc1C (stereo not drawn),-10
10,COc1ccc(C(=O)Nc2cc(C)c(NC(=O)c3ccccc3OC)cn2)cc1,-4.03
11,COc1ccccc1-n1cc([C@@H]2C[C@H]3CN(c4ccccc4)C(=O)[C@]34CCCN24)cn1,-10.5
12,COc1ccc2cc(C(N)=O)/c(=N\NC(=O)c3ccccc3)oc2c1,8.96
13,CCOC(=O)CNC(=O)CSc1nnc(NC(=O)c2ccc(C)cc2)s1,11.2
14,Nc1cc(=O)[nH]c(SCCSc2cc(Cl)ccc2Cl)n1,8.12
15,O=C(Nc1ccc(N2CCOCC2)cc1)c1cn2ccccc2n1,-4.89
16,COc1cc(/C=C(\C#N)c2ccccn2)ccc1OCc1ccccc1Cl,3.91
17,CN(C)CCN(Cc1ccc(Cl)cc1)c1ccccn1,9
18,CCn1c2ccccc2c2cc(/C=N/n3c(C)nnc3C)ccc21,-0.28
19,Cn1cccc1C(=O)OCC(=O)Nc1ccc2c(c1)OCO2,10.4
20,Cc1ccc2oc(C(=O)Nc3ccc(S(=O)(=O)Nc4onc(C)c4C)cc3)c(C)c2c1,-4.22
21,O=C(CN1C(=O)c2ccccc2S1(=O)=O)c1ccc(F)c(F)c1,6.66
22,CC(=O)c1sc(NC(=O)C2COc3ccccc3O2)nc1C (stereo not drawn),1.27

row,Compound,"activity change, negative = cytotoxicity [%]"
1,Cc1ccccc1NC(=O)CN1C(=O)S/C(=C\c2cccn2-c2cccc(C(=O)O)c2)C1=O,18.8
2,O=C(O)/C=C/c1ccc2ccccc2n1,5.78
3,CCOC(=O)Nc1ccc2c(c1)N(C(=O)CN(C)C)c1ccccc1CC2,8.4
4,CCOCCCNC(=O)CN1C(=O)/C(=C\c2ccc(C)cc2)Sc2ccccc21,1.27
5,CCN(c1ccccc1)S(=O)(=O)c1ccc(Cl)c(NC(=O)Nc2ccc(Cl)cc2C#N)c1,0.681
6,COc1ccc(-c2csc3ncnc(NCCO)c23)cc1,-5.42
7,COC(=O)c1cc2n(n1)CCN(Cc1ccccc1Cl)C2=O,20.5
8,CC1CN(c2cc(=O)n(-c3ccccc3)c(=O)[nH]2)CC(C)O1 (stereo not drawn),5.49
9,CCc1cc2c(Sc3nc4ccccc4s3)ncnc2s1,3.61
10,Cc1nn(-c2ccccc2)c(Cl)c1C(=O)N1CCN(c2ncnc3c2cnn3-c2ccccc2)CC1,-6.98
11,CC1(C)Cc2c(ccc3ccccc23)/C(=C/C(=O)N2CCCCC2)N1,-4.53
12,COc1ccc(NC(=O)NCCN2CCc3ccccc3C2)cc1,12.1
13,COc1ccc2cc(-c3cc(C(=O)O)c4ccccc4n3)ccc2c1,-2.9
14,Cc1cc2cc(CN(Cc3ccco3)S(=O)(=O)c3c(C)ccc4nsnc34)c(=O)[nH]c2cc1C,5.72
15,CCCN(CC)c1ncnc2[nH]ncc12,6.36
16,COc1ccc(/C=N/Nc2cc(OC)ncn2)cc1,-6.09
17,CN(C)c1ccc(C=Cc2ccnc3c(O)cccc23)cc1,7.55
18,COc1ccc(CC(C)NCC(O)c2ccc(O)c(NC=O)c2)cc1 (stereo not drawn),9.09
19,COc1ccc(-n2c(SCC(=O)Nc3ccc4c(c3)OCO4)nc3c(c2=O)SCC3)cc1,14.8
20,CCOCCCn1cnc2c3cc(F)ccc3n(C)c2c1=O,4.26
21,CC(C)(C)n1nc(-c2ccc(Cl)cc2)c2c(N)ncnc21,5.92
22,CCc1ccc(/C=C2\SC(=S)N(CCCC(=O)NC3=NCCS3)C2=O)cc1,4.7

row,Compound,"activity change, negative = cytotoxicity [%]"
1,CCOc1cc(/C=C2/C(=N)N3N=C(CC)SC3=NC2=O)ccc1OC(=O)c1ccco1,1.86
2,COc1ccc(-c2cc(C(=O)N3CCCC3)no2)cc1,-9.67
3,O=Cc1ccc(-c2cccs2)s1,2.5
4,COC(=O)c1ccc(CSc2nc3c(c(=O)n2-c2ccc(C)cc2)SCC3)o1,0.495
5,Cc1ccc(-n2cc(C(=O)c3ccccc3O)cn2)cc1,1.39
6,COc1ccc(C(=O)N=c2nc3ccccn3s2)cc1,0.856
7,CC(=O)c1cc(C(=O)Nc2ccc(C(=O)O)cc2)oc1C,6.62
8,COc1ccc(NC(=O)/C(C#N)=C/c2cc(C)n(-c3ccc(N4CCOCC4)c([N+](=O)[O-])c3)c2C)cc1,12.6
9,CCOC(=O)c1c(CSc2nc(C)cc(C)c2C#N)n(C)c2cc(Br)c(OC(C)=O)cc12,7.63
10,CCOc1ccc(Nc2ncnc3ccc([N+](=O)[O-])cc23)cc1,0.16
11,Cc1nc(SCC(=O)c2cccc([N+](=O)[O-])c2)n[nH]1,6.82
12,CC(NC(=O)CNC(=O)OCc1ccccc1)C(=O)N1CC(O)CC1C(=O)OCc1ccccc1 (stereo not drawn),3.26
13,CC(C)(C)OC(=O)N1Cc2ccccc2C[C@H]1C(=O)NCC(=O)Nc1ccc2c(c1)OCCO2,1.18
14,COc1ccc(-n2cnc3c(cnn3CCC#N)c2=N)cc1,1.49
15,Cc1ccn2c(c1)nc(=S)n2C(=O)c1ccccc1,4.84
16,COc1ccc(NC(=O)c2cc3c(CO)cnc(C)c3oc2=Nc2cccc(F)c2)c(OC)c1,5.36
17,N#Cc1c(Nc2ccccc2)sc(C(=O)c2ccc(F)cc2)c1N,-4.44
18,C=CCn1c(SCc2csc(C)n2)nc2sc3c(c2c1=O)CCCC3,0.035
19,CCn1c2ccccc2c2cc(/C=N/n3cn[nH]c3=S)ccc21,-7.9
20,O=C1CC(c2cccs2)Cc2nc(NC(=O)C3CC3)ncc21 (stereo not drawn),5.6
